Active and inactive are the calls of the source. The rule behind the calls is not given here.
What follows are molecules tested against Large T antigen (Simian virus 40) (UniProt P03070) (assay: SV40 TAg ATPase inhibitors, biochemical, ADP-Hunter, purified TAg, synthesized compounds, set 2 (AID 449729)). Conditions: ADP-Hunter fluorescence; series mostly up to 100 µM.
Chain of Large T antigen (Simian virus 40) (P03070 whole entry, looked up): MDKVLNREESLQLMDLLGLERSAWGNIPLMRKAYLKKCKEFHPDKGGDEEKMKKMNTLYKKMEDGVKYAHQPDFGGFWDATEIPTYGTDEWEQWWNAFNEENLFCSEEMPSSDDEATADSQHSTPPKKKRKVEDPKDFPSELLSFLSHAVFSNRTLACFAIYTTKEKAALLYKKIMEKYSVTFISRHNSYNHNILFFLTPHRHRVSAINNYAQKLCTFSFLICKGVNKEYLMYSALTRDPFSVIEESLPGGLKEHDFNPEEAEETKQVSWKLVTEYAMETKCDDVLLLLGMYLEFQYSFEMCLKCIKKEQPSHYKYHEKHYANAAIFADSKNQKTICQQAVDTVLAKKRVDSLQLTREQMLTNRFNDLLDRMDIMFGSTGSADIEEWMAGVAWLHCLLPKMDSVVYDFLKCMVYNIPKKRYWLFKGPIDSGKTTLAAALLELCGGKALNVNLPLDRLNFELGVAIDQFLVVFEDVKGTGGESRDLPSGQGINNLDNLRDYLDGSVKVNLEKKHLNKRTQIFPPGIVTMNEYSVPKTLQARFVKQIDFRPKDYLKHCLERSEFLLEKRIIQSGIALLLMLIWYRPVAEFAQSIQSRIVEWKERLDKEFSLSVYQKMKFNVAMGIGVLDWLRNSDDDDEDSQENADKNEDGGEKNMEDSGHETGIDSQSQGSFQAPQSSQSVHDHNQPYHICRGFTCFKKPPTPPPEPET

SMILES | outcome
Oc1ccc(C2(c3ccc(O)cc3)CC2)cc1 | inactive
C=C(c1ccccc1Cl)c1ccccc1Cl | inactive
C=C(c1ccc(Cl)cc1)c1ccc(Cl)cc1 | inactive
C=C(c1ccc(F)cc1)c1ccc(F)cc1 | inactive
COc1cccc(C(C)(O)c2cccc(OC)c2)c1 | inactive
C=C(c1cccc(OC)c1)c1cccc(OC)c1 | inactive
CC(C)(c1ccc(O)cc1)c1cccc(O)c1 | inactive
C=C(c1ccc(Br)cc1)c1ccc(Br)cc1 | inactive

From PubChem BioAssay AID449729 (Southern Research Specialized Biocontainment Screening …, 2010)
